# PubChem BioAssay (NCATS)
# Inconclusive results are not listed. The source made the active and inactive calls. Calls come from the whole dose curve; as a rule, active = well fitted cell-killing curve with a large enough effect; inconclusive = small, poorly fitted or top-dose-only effect; inactive = flat fitted curve, though single readings scatter.
# Experiment: Cell Viability - LYMP2-013 (AID 970); note: nearly all actives have a fitted effect of over 55% in size;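 for activity change, negative = cytotoxic: 0% = DMSO only and full inhibition = tetraoctylammonium bromide control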
# Conditions: LYMP2-013 lymphoblastoid cells viability; series mostly up to 92.2 µM; activity change, negative = cytotoxic: at the top concentration
# Excerpt: NIH Chemical Genomics Center [NCGC]
# NIH Molecular Libraries Screening Centers Network [MLSCN]
# National Institutes of Environmental Health Sciences [NIEHS]
# National Toxicology Program [NTP]
# We have developed a 1536-well cell-based assay for quantitative high throughput screening (qHTS) against a number of cell lines to determine in vitro cytotoxicity of small molecules. This particular assay uses a human lymphoblastoid cell line (LYMP2-013) purchased from Coriell Institute for Medical Research.
# NCGC Assay Protocol Summary:
# The CellTiter-Glo luminescent cell viability assay (Promega) is a homogeneous method to measure the number of viable cells in culture. The end point readout of this assay is based on quantitation of intracellular ATP, an indicator of metabolic activity, using the luciferase reaction. Luciferase catalyzes the oxidation of beetle Luciferin to oxyluciferin and light in the presence of ATP. The luminescent signal is proportional to amount of ATP present.
# Using the CellTiter-Glo luminescent cell viability assay, the amount of cellular ATP was measured in the lymphoblastoid cell line with complete culture medium following compound treatment for 24 hours. The assay was performed in opaque white Kalypsys 1536-well plates. In the screen, tetraoctylammonium bromide was used as positive control. Library compounds were measured for their ability to cause acute toxicity in the cell line, as reflected by a decrease in intracellular ATP levels, in a concentration-dependent manner. […] AC50 values were determined from concentration-response data modeled with the standard Hill equation.
# qHTS protocol for CellTiter Glo lymphoblastoid cellular assay
# [Step] [Parameter] [Value] [Description]
# 1. Reagent; 5 uL; 2500 lymphoblastoid cells/well
# 2. Time; 5 hr; 37 C incubation
# 4. Controls; 23 nL; Tetraoctylammonium bromide 6.4pM to 92 uM
# 5. Time; 24 hr; 37 C incubation
# 6. Reagent; 5 uL; CellTiter Glo reagent
# 7. Time; 30 min; Room Temperature
# 8. Detection; Luminescence; Viewlux plate reader
# Keywords: cell viability, cytotoxicity, lymphoblastoid cell line, luminescence, NTPHTS, NTPHTS_NCGC, NIEHS, DSSTox, MLSMR, MLSCN, NIH Roadmap, qHTS, NCGC
# Potency is the fitted concentration of half-maximal effect.
Structure (SMILES),"activity change, negative = cytotoxic",Potency
C[C@@H]1CC2(OC(O)[C@]3(C)O[C@H]23)O[C@H]2C[C@@]3(C)[C@@H]4CC[C@H]5C(C)(C)C(O[C@@H]6OC[C@@H](O)[C@H](O)[C@H]6O)CC[C@@]56C[C@@]46CC[C@]3(C)[C@@H]12 (stereo not given in full),-25.6% (inactive),
c1ccc(SCCSc2ccccc2)cc1,-4.8% (inactive),
Oc1c(Cl)cc(Cl)c(Cl)c1Cl,-4.44% (inactive),
CC(=O)OC1CC(C)OC(C)O1 (stereo not given),-3.31% (inactive),
CCNC(=S)NCC,-2.17% (inactive),
C=Cc1cccc(C)c1,-2.42% (inactive),
O=[N+]([O-])c1cccc(I)c1,-5.63% (inactive),
S=C(NC1CCCCC1)NC1CCCCC1,-21% (inactive),
C=C(C#N)C(=O)OCC,-20.9% (inactive),
Nc1cnn([C@@H]2O[C@H](CO)[C@@H](O)[C@H]2O)c(=O)n1,4.93% (inactive),
Cc1cccnc1,-0.775% (inactive),
O=[N+]([O-])c1ccccc1Nc1ccccc1,0.203% (inactive),
O=CC(=O)c1ccccc1,-28.5% (inactive),
COc1ccc(C)cc1N,-4.93% (inactive),
OCC(CBr)(CBr)CBr,-11.1% (inactive),
C1CCCNCC1,4.07% (inactive),
CCCCC(CC)COCCCN (stereo not given),-13.1% (inactive),
Nc1ccccc1O,-10.5% (inactive),
O=C(OCc1ccccc1)c1ccccc1O,-0.918% (inactive),
Cc1cc2nc(N)sc2cc1C,-8.49% (inactive),

Structure (SMILES),"activity change, negative = cytotoxic",Potency
OCC(CO)(CBr)CBr,-3.26% (inactive),
CCc1ccc(C(c2ccc(CC)cc2)C(Cl)Cl)cc1,-9.99% (inactive),
Nc1ccc(N)c(Cl)c1,-13.6% (inactive),
CC(=O)OCc1ccc2c(c1)OCO2,-2.38% (inactive),
O=C(O)c1ccc([N+](=O)[O-])cc1,-7.08% (inactive),
O=c1[nH]ncc2ccccc12,-1.92% (inactive),
Cc1ccc2ccc3cccc4ccc1c2c34,-10.9% (inactive),
c1c[nH]cn1,-1.21% (inactive),
c1ccc2c(c1)ccc1ccccc12,0.6% (inactive),
CCCCCCCC/C=C\CCCCCCCC(=O)N(CCO)CCO,-13% (inactive),
CCCCOC(=O)COc1ccc(Cl)cc1Cl,-5.71% (inactive),
CCCCC(CC)COC(=O)COc1ccc(Cl)cc1Cl (stereo not given),-2.43% (inactive),
O=C1OC(=O)c2ccccc21,-10.7% (inactive),
CCCC(=O)OC(=O)CCC,3.05% (inactive),
CC/C=C/C/C=C/C/C=C/CCCCCCCC(=O)OCC,,50.1 µM (active)
C=CC(=O)CC,-7.29% (inactive),
Cc1ccc(O)c(N)c1,,79.4 µM (active)
C=CC(=O)OCCCCCCOC(=O)C=C,,39.8 µM (active)
CC(C)(C)C(=O)C1C(=O)c2ccccc2C1=O,-18.8% (inactive),
CCN(CC)c1ccc2c(C)cc(=O)oc2c1,-4.51% (inactive),
